Data taken from PubChem BioAssay (Tox21).
Values joined by “and” are separate entries in the source; they are usually repeats but may differ in a detail not shown here. Equal entries are not always repeated. Inconclusive results are not listed. Active and inactive are the calls of the source. Calls follow the shape of the dose curve; as a rule, active = well fitted inhibition curve with a large enough effect in the repeat runs; inconclusive = weak or mixed curves; inactive = no such curve, though single readings can be large or run the other way.

Assay: qHTS assay to identify small molecule antagonists of the thyroid receptor (TR) signaling pathway (AID 743065); also: nearly all actives have a fitted effect of over 55% in size
Conditions: GH3.TRE-Luc, T3-stimulated luciferase inhibition, 23.5 h; series mostly up to 70.3 µM; activity, negative = inhibition: at the top concentration
Excerpt: U.S. Tox21 Program National Center for Advancing Translational Sciences [NCATS] NIH Chemical Genomics Center [NCGC] U.S. Environmental Protection Agency [EPA] National Institutes of Environmental Health Sciences [NIEHS] National Toxicology Program [NTP] U.S. Food and Drug Administration [FDA] Tox21 Assay Overview: Thyroid receptor (TR), a nuclear hormone receptor, plays an important role in development, proliferation, differentiation, metabolism, brain function, and cardiovascular system. […] To profile the Tox21 10K compound library in TR signaling, a cell-based GH3-TRE-Luc assay (GH3.TRE-Luc cell line, developed by the laboratory of Dr. Albertinka J. Murk, Wageningen University) was used to measure the inhibition of TR. GH3 (rat pituitary tumor) cells stably expressing a TR activity sensor consisting of two TR response elements and a luciferase reporter gene.
Tox21 Assay Protocol Summary: GH3.TRE-Luc cells were dispensed at 1500 cells/4 uL/well into 1536-well white solid bottom plates using a Multidrop Combi dispenser (Thermo Fisher Scientific Inc., Waltham, MA). After the assay plates were incubated at 37 C for 4 hours, 23 nL of library compound or DMSO controls was transferred to the assay plates by a pintool station (Kalypsys, San Diego, CA), followed by addition of 1 ul of T3 (1 nM, final concentration in the wells) to stimulate TR transactivation. The assay plates were incubated at 37 C for 23.5 h, and then 1 uL of CellTiter-Fluor reagent (Promega, Madision, WI) of measuring cytotoxicity was added to each well using a Bioraptr Flying Reagent Dispenser (FRD) workstation (Beckman Coulter, Indianapolis, IN, USA). The plates were incubated at 37 C and 5% CO2 for additional 30 min, and fluorescence intensity was measured by a ViewLux plate reader (PerkinElmer, Shelton, CT). For measuring luciferase reporter gene activity, 4 uL of ONE-Glo Luciferase Assay reagent (Promega) was added to each well using a Bioraptr FRD (Beckman Coulter), followed by 30 min incubation at room temperature. The luminescence intensity of plates was recorded by a ViewLux plate reader (PerkinElmer, Shelton, CT).
% is scaled to controls: 0 for no effect and ±100 for the full control effect; potency is read from the fitted curve at half-maximal effect.

Row | SMILES | Potency | activity, negative = inhibition
1 | Clc1ccc(C(Cn2ccnc2)OCc2c(Cl)cccc2Cl)c(Cl)c1 (stereo not given) | 11.4 µM (active) | 
2 | Cc1cc(Nc2ccc(O)cc2)ccc1N | 7.66 µM (active) | 
3 | C=C1C(C)(C)[C@@]2(Cl)C(Cl)[C@]1(Cl)C(Cl)(Cl)C2(Cl)Cl (stereo not given in full) | 23.9 µM (active) | 
4 | O=Nc1ccc(NO)cc1 |  | -7.69% [at 95 µM] (inactive)
5 | CN(C)c1ccc(N=Nc2ccccc2C(=O)O)cc1 | 9.69 µM (active) | 
6 | CC(C)N=C(N)/N=C(\N)Nc1ccc(Cl)cc1 | 2.54 µM (active) | 
7 | CC(O)C#CC(C)O (stereo not given) | 60.5 µM (active) | 
8 | CCCCCCCC/C=C\CCCCCCCC(=O)OCCOC(=O)CCCCCCC/C=C\CCCCCCCC |  | -9.1% [at 95 µM] (inactive)
9 | COC(=O)CC(C)CCC=C(C)C (stereo not given) |  | 0.0589% (inactive)
10 | C[n+]1c2cc(N)ccc2cc2ccc(N)cc21 (tested in a mixture with another compound) | 6.68 µM (active) | 
11 | O=C1NC2CCCCN2C12CCN(CCCN1c3ccccc3CCc3ccc(Cl)cc31)CC2 (stereo not given) | 8.41 µM (active) | 
12 | CCN(CC)CCCN(c1ccccc1)C1Cc2ccccc2C1 | 2.11 µM (active) | 
13 | CCCCCCCCCCCCN(CCO)CCO | 15.3 µM (active) | 
14 | CC(C)(c1cc(Br)c(OCCO)c(Br)c1)c1cc(Br)c(OCCO)c(Br)c1 | 9.47 µM (active) | 
15 | c1ccc(Nc2cccc3ccccc23)cc1 | 69.5 µM (active) | 
16 | NC(=O)c1ccccc1N |  | 1.29% [at 95 µM] (inactive)
17 | CC(C)OC(=O)c1cc(C(=O)OC(C)C)cc([N+](=O)[O-])c1 |  | 20.5% [at 95 µM] (inactive)
18 | COC(=O)C1=C(C)NC(C)=C(C(=O)OCCCN2CCC(c3ccccc3)(c3ccccc3)CC2)C1c1cccc([N+](=O)[O-])c1 (stereo not given) | 7.5 µM (active) | 
19 | C=CC(=O)OCCOCC(CC)(COCCOC(=O)C=C)COCCOC(=O)C=C |  | 14.3% [at 95 µM] (inactive)
20 | CNC(=S)NN | 61.1 µM (active) | 

Row | SMILES | Potency | activity, negative = inhibition
21 | CC(=O)Nc1ccc(O)cc1 | inactive | 
22 | CC(=O)OC(OC(C)=O)c1ccc([N+](=O)[O-])o1 | 13.9 µM (active) | 
23 | C/C=C/C=N/NC(=O)c1ccncc1 |  | 8.25% (inactive)
24 | COc1ccc2sc(C(=O)Nc3nnn[nH]3)c(OC(C)C)c2c1 | 6.09 µM (active) | 
25 | CCc1cccc(C)c1 |  | -6.44% [at 95 µM] (inactive)
26 | CCCCCCCC/C=C/CCCOC(C)=O |  | 9.11% (inactive)
27 | c1cc2c3c(c1)ccc1cccc(c13)C2 |  | 6.7% [at 95 µM] (inactive)
28 | CNCC[C@H](Oc1cccc2ccccc12)c1cccs1 | 7.5 µM (active) | 
29 | COC(=O)[C@]1(C)CCC[C@@]2(C)[C@H]1CC=C1C=C(C(C)C)CC[C@@H]12 | 43.3 µM (active) | 
30 | O=C(O)CCCCCCC(=O)O |  | 13.6% [at 95 µM] (inactive)
31 | ClC/C=C\CCl |  | 0.721% [at 95 µM] (inactive)
32 | Cc1nc(Nc2ncc(C(=O)Nc3c(C)cccc3Cl)s2)cc(N2CCN(CCO)CC2)n1 | 18.8 µM (active) | 
33 | O=S(=O)(O)CCCN1CCOCC1 |  | 8.99% (inactive)
34 | Cc1ccc2ccc3cccc4ccc1c2c34 |  | 11.8% (inactive)
35 | CC(C)(C)c1cc(/C=C2\SC(=N)NC2=O)cc(C(C)(C)C)c1O | 13.7 µM (active) | 
36 | CN(C)CCCN1c2ccccc2Sc2ccc(C(F)(F)F)cc21 | 10.6 µM (active) | 
37 | CCC(=O)OCCc1ccccc1 |  | 1.35% (inactive)
38 | CCCCCCCCCCCCOC(=O)c1cc(O)c(O)c(O)c1 | 2.72 µM (active) and 1.93 µM (active) | 
39 | O=C1c2c(O)ccc(O)c2C(=O)c2c(NCCNCCO)ccc(NCCNCCO)c21 | 0.507 µM (active) | 
40 | COc1cc(C=C2CCC/C(=C\c3ccc(O)c(OC)c3)C2=O)ccc1O | 6.68 µM (active) | 
